For 21 molecules, activation results are on record in PubChem BioAssay AID504905 (The Scripps Research Institute Molecular Screening Center, 2011).

The list shows a part of the results. Active and inactive are the calls of the source. No stated cut-off is given here; in the data, active means activation above about 17%; inactive means the rest.

For the assay, the target named is 5-hydroxytryptamine receptor 5A (Homo sapiens) (UniProt P47898). Briefly: activation of human 5-HT5A receptor – cell-based, luminescence, counter-screen for OPRM1-OPRD1 heterodimer agonist project (AID 504905).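 Further: 0% = vehicle-treated cells and 100% = reference agonist response.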 Particulars: HTR5A agonist counterscreen, at 9.3 µM, hits give high values. For orientation: Counterscreens check selectivity or assay interference.
Chain of 5-hydroxytryptamine receptor 5A (Homo sapiens) (P47898 whole entry, looked up): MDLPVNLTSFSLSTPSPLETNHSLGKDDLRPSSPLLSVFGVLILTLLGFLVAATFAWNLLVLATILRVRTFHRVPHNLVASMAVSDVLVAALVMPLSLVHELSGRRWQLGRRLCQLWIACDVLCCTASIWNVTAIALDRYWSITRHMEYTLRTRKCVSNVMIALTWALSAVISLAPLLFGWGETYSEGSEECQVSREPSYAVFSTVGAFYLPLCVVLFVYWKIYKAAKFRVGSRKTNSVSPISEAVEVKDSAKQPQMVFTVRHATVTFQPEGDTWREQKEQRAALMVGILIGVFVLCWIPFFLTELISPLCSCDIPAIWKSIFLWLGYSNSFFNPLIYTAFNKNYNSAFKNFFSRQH
Consider `COc1ccccc1C(CNC(=O)c1ccc(C)c(S(=O)(=O)N2CCCCC2)c1)N(C)C` (stereo unspecified), for which the activation was 0.79% (inactive). `CC(OC(=O)/C=C/c1ccccc1)C(=O)Nc1ccc(C(N)=O)cc1` (stereo unspecified): the activation is 0.16% (inactive).

For the molecule `CC(c1cccnc1)N(CCN(C)C)C(=O)Nc1ccc(Cl)c(Cl)c1` (stereo unspecified), the activation was -6.75% (inactive). On to `Cc1ccc(Nc2ccccc2N)cc1`, for which the activation was 0.79% (inactive). In the case of `Cc1ccc(CN(C(=O)c2sc3ccccc3c2Cl)C2CCS(=O)(=O)C2)cc1` (stereo unspecified), the activation was 1.71% (inactive). `COCCCNc1nc2c(-c3cccc(C)c3)nnn2c2ccc(Cl)cc12`: the activation was 8.68% (inactive).

In the case of `Clc1ccc(COn2c(-c3ccc(Cl)cc3Cl)nc3ncccc32)cc1`, the activation was 0.23% (inactive). Under `CCCC(=O)NC(C)C(c1cccs1)N1CCN(c2ccccc2)CC1` (stereo unspecified) stands -1.26% (inactive). Take `CN1C(CC(=O)Nc2ccc(Br)cc2)c2ccccc2CC1(C)C` (stereo unspecified): the activation is 5.83% (inactive).

`CCc1ccc(C(CNc2nc(C(F)(F)F)nc3ccccc23)N(C)C)cc1` (stereo unspecified): the activation is -2.05% (inactive).

Regarding `O=C(NC1=CC(=O)c2ccccc2C1=O)c1ccccc1`, the activation was 3.59% (inactive). For the molecule `CN(CC(=O)Nc1ccc(Cl)cc1)C(=O)c1ccc(COc2ccccc2)cc1`, the activation was 5.21% (inactive). For `COc1ccc(-n2nnnc2-c2nc3ccccc3s2)cc1`, the activation was 4.69% (inactive). Under `COc1ccc(C(CNCC(=O)Nc2ccccc2F)N(C)C)cc1` (stereo unspecified) stands 5.09% (inactive); under `COc1cccc(/C=N/Nc2cc(C)nc(-c3ccccc3O)n2)c1O`, 0.01% (inactive). Under `N#C/C(=C(/O)COC(=O)COc1ccc(Cl)cc1)c1nc2ccccc2[nH]1` stands 9.3% (inactive); under `CN(C)C(CNC(=O)c1ccc(S(=O)(=O)NCc2ccco2)cc1)c1ccccc1` (stereo unspecified), 4.56% (inactive). With `CN1CCN(c2ccc([N+](=O)[O-])c(Sc3nc4ccccc4[nH]3)c2)CC1`, the activation was -0.05% (inactive). Under `CCOC(=O)C1(CC2CCCCO2)CCN(Cc2nc(-c3cccs3)oc2C)CC1` (stereo unspecified) stands 3.31% (inactive); under `COc1cc(/C=N/NC(=O)Nc2ccccc2)ccc1OCCOc1ccccc1C`, 10.4% (inactive); under `O=C(Nc1ccc(OC(F)(F)F)cc1)c1ccc2c(c1)no[n+]2[O-]`, 1.96% (inactive).
